About 430 (29%) of roughly 1,500 compounds were called active. How the calls were made is not given here. Only a sample is shown. Results with a measured potency or affinity are listed apart.
Assay: insulin secretion activators without glucose, dose response, counter-screen for glucose-dependent insulin secretion activators, cell-based, INS-1E, Gaussia luciferase, luminescence, cherry-pick (AID 977606)
Details: INS-1E Gaussia luciferase insulin secretion, no glucose, 100% = twice neutral-control luminescence; series mostly up to 35 µM

| Compound | outcome |
| --- | --- |
| CCCCOc1ccc(C2=NNC(=O)CC2)cc1 | inactive |
| CCc1cc2c(COC(=O)c3cccc(NS(C)(=O)=O)c3)cc(=O)oc2cc1O | inactive |
| COCCNc1nc(Oc2ccc(C(N)=O)cc2)c2sccc2n1 | inactive |
| CC(C)Cc1nc2n[nH]c(N)c2c2c1COC(C)(C)C2 | inactive |
| Cc1cc(C)c2oc(C(=O)Nc3ccc(S(=O)(=O)Nc4nccc(C)n4)cc3)cc(=O)c2c1 | inactive |
| C=CCNC(=O)c1cc(-c2ccc3c(c2)OCO3)on1 | inactive |
| O=C(N/N=C/c1ccc2c(c1)OCO2)c1ccc(Cl)cc1Cl | inactive |
| COc1ccc(C2CC(=O)Nc3sc(=N)c4c(N)c(C#N)c(N)nc4c32)cc1OC (stereo not drawn) | inactive |
| Cc1ccsc1/C=N/n1c(-c2ccncc2)n[nH]c1=S | inactive |
| COCCNc1nc(N2CCCCC2)c2cnn(C)c2n1 | inactive |
| COc1cc2c(cc1OC)C(Cc1ccc(O)cc1)NCC2 (stereo not drawn) | inactive |
| COc1cc2c(cc1OC)C(Cc1ccc(O)cc1)N(C)CC2 (stereo not drawn) | inactive |
| c1ccc(-c2nc(NCC3CC3)nc3ccsc23)cc1 | inactive |
| CN1CCCCC(NC(=O)c2ccccc2)C1=O (stereo not drawn) | inactive |
| Cc1nccn1-c1ncnc2sc3c(c12)CCCC3 | inactive |
| COc1ccccc1CSc1nc2c(c(=O)n(C)c(=O)n2C)n1C | inactive |
| COC(=O)c1ccc(CNC(=O)CCc2c[nH]c3ccccc23)cc1 | inactive |
| Cc1nnc2c(NCCC(C)C)nc3ccccc3n12 | inactive |
| CCOC(=O)c1nc(NCc2cccnc2)c2ccccc2n1 | inactive |
| Cn1c(=O)n(Cc2ccccc2Br)c2ccccc21 | inactive |
| CC(C)CCN1CC(O)=C(c2nc(-c3ccc(Cl)cc3)cs2)C1=N | inactive |
| C=CCNc1cc(C)oc(=O)c1C(=O)CCC | inactive |
| COc1ccccc1Cn1c(=O)oc2ccccc21 | inactive |
| COc1ccccc1CNS(=O)(=O)c1cc(-c2cc(C)no2)ccc1C(C)C | inactive |
| COc1ccc(CNC(=O)C2Cc3c(-c4cccc(F)c4)ccnc3O2)cc1OC (stereo not drawn) | inactive |

| Compound | outcome |
| --- | --- |
| COc1ccc(CN2CCOC2=O)cc1OC | inactive |
| COC(=O)[C@]1(Cc2ccccc2)N[C@H](CN(C)C(=O)Nc2ccc(C)cc2)[C@@H]2C(=O)N(C)C(=O)[C@@H]21 | inactive |
| CCNc1nc(NC(C)C)nc(N(C)C#N)n1 | inactive |
| CC1CN(S(=O)(=O)c2cc(C(=O)NC(C)c3cccnc3)ccc2Cl)CC(C)O1 (stereo not drawn) | inactive |
| COc1cc2c(cc1OC)[C@H](C)N(C(=O)NCc1ccccc1)CC2 | inactive |
| CC(=O)Nc1nc(C)nc(-c2ccccc2OC(C)=O)n1 | inactive |
| CCOC1=C2[C@H](c3ccc(C)cc3)N(S(=O)(=O)c3ccc(C)cc3)C[C@H]2n2c(=O)n(-c3ccccc3)c(=O)n2C1 | inactive |
| Cc1ccc(C(CC(=O)O)NC(=O)c2ccc(S(=O)(=O)N3CC(C)OC(C)C3)cc2)cc1 (stereo not drawn) | inactive |
| CC(=O)c1cccc(-c2csc3ncnc(Sc4nnnn4C)c23)c1 | inactive |
| CN1C(=O)NC(c2ccc(O)cc2)C2=C1CN(c1ccccc1)C2=O (stereo not drawn) | inactive |
| Cc1ccc(NC(=O)c2ccccc2-c2ccccc2C(=O)O)cc1C | inactive |
| O=C(CC(NC(=O)c1ccccc1)c1ccccc1)Nc1cccc2ccccc12 (stereo not drawn) | inactive |
| C=C(C)C1Cc2c(C)nn(-c3cccc4cccnc34)c2C1 (stereo not drawn) | inactive |
| O=C(COc1ccc(Cl)cc1)NCCS(=O)(=O)N1CCN(c2ccccc2F)CC1 | inactive |
| O=C(COc1cccc2c1CCNC2=O)NC1CCCCC1 | inactive |
| COc1ccc(CN(C)C(=O)CCN=C2NS(=O)(=O)c3ccccc32)c(OC)c1 | inactive |
| COc1ccc(Cc2nnc(NC(=O)Cc3cccs3)s2)cc1OC | inactive |
| CC(C)CC(=O)Nc1cccc(-c2nc3ncccc3o2)c1 | inactive |
| CCOC(=O)c1oc2ccccc2c1NC(=O)c1ccco1 | inactive |
| CCOC(=O)c1c(C)[nH]c(C(C)=NNC(=O)c2cccs2)c1C | inactive |
| CCCCOc1ccc(SCCCN2CCOCC2)cc1 | inactive |
| C/C(=N\NC(=O)CO/N=C(\C)c1cccs1)c1ccc(N)cc1 | inactive |
| Cc1ccnc(NS(=O)(=O)c2ccc(NC(=O)CCc3ccccc3)cc2)n1 | inactive |
| FC(F)(F)c1ccc(Cl)c(-n2c(Cc3cccs3)n[nH]c2=S)c1 | inactive |
| COc1ccc(CNC(=O)C2Cc3c(-c4ccccc4)ccnc3O2)cc1OC (stereo not drawn) | inactive |

| Compound | outcome |
| --- | --- |
| O=C(OC1CCOC1=O)c1cc(-c2ccc(Cl)cc2)nc2ccccc12 (stereo not drawn) | inactive |
| COc1ccc(C2CNC(=O)C2)cc1OC1CCCC1 (stereo not drawn) | inactive |
| O=S(=O)(NCc1ccccc1)c1ccc(S(=O)(=O)N2CCCCC2)cc1 | inactive |
| CCCn1c(O)c(N=NC(=O)c2cccnc2)c2cc(Br)ccc21 | inactive |
| COc1ccc(C(=O)N=C2CCC(C#N)=C3c4cc(OC)c(OC)cc4CCN23)cc1 | inactive |
| C=CCN=c1sc(C(=O)OC)cc(=O)n1CC=C | inactive |
| CC(=O)C(C)n1c(CN(C)Cc2ccccc2)nc2c1c(=O)n(C)c(=O)n2C (stereo not drawn) | inactive |
| COC(=O)C1CCN(c2cc(Cl)nc(N)n2)CC1 | inactive |
| COc1ccc(C(=O)Nc2ccccc2C(=O)NCC2CCCO2)cc1 (stereo not drawn) | inactive |
| O=C(NC(=S)NCC1CCCO1)c1ccc(Cl)cc1Cl (stereo not drawn) | inactive |
| O=C(Nc1ccc(Br)cc1)c1cc2ccccn2n1 | inactive |
| COC(=O)c1c(C)oc(C)c1S(=O)(=O)Nc1ccc(C(C)C)cc1 | inactive |
| COc1ccc(/C=C/c2noc(-c3ccccc3OC(C)=O)n2)cc1 | inactive |
| CCCCc1[nH]c(=O)c(C#N)c2c1CCCC2 | inactive |
| COC(=O)c1ccc(Oc2ccc(C(F)(F)F)cn2)cc1 | inactive |
| c1cc2c(cc1CN1CCN(C3CCCCCC3)CC1)OCO2 | inactive |
| CCOc1ncccc1C(=O)NNC(=O)c1ccccc1-n1cccc1 | inactive |
| CCOc1ncccc1C(=O)NCc1ccc(C)cc1 | inactive |
| O=C(c1cccs1)N(Cc1ccccn1)Cc1ccco1 | inactive |
| COc1ccc2nc(CCN(C)C(=O)C3CCC(=O)N(Cc4cccc(F)c4)C3)[nH]c2c1 (stereo not drawn) | inactive |
| CC1(C)CCCC(C)(C)N1CC(O)COCCOc1ccc(Br)cc1 (stereo not drawn) | inactive |
| Cc1ccc2c(c1)CCCN2C(=O)c1ccc2c(c1)OCO2 | inactive |
| CN(C(=O)c1ccc2c(c1)SC1=NS(=O)(=O)CCN12)C(c1ccccc1)c1ccccc1 | inactive |

Source: PubChem BioAssay AID977606 (Broad Institute, 2014)
